Consider 4 compounds from PubChem BioAssay (EPA / NIEHS).

The term AC50 denotes the midpoint of the concentration-response curve, whichever way the signal moves.

Common to all, as to conditions: mRNA level, 48 h; actives raise or lower the signal
Read-out in test [1]: Cytochrome P450 (CYP2B6), CYP2B6 (gene 1555)
Kind of test: LTEA_HepaRG_CYP2B6: Life Technologies and Expression Analysis (LTEA) Assay for Cytochrome P450 (CYP2B6) using HepaRG (AID 2283481). The procedure, abridged: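 Human HepaRG, 48 h dosing, 0.5% DMSO vehicle, top dose 100 uM. CYP2B6 transcript by qRT-PCR, housekeeping-normalized, bidirectional curve fit.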

Read-out in the next test: CYP2C8 (gene 1558)
Kind of test: LTEA_HepaRG_CYP2C8: Life Technologies and Expression Analysis (LTEA) Assay for CYP2C8 using HepaRG (AID 2283483). The method in brief: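 HepaRG (human liver line), 48 h chemical exposure, 8-pt half-log series from 100 uM, 0.5% DMSO vehicle. Readout: CYP2C8 transcript by qRT-PCR, housekeeping-normalized. Bidirectional fit vs DMSO baseline.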

Read-out in a further test: CYP2C9 (gene 1559)
Description: LTEA_HepaRG_CYP2C9: Life Technologies and Expression Analysis (LTEA) Assay for CYP2C9 using HepaRG (AID 2283484). The method in brief: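 HepaRG, 48 h dosing, 8-pt half-log series, top 100 uM, 0.5% DMSO vehicle. Read-out: CYP2C9 transcript by TaqMan qRT-PCR, housekeeping-normalized (ACTB/GAPDH/POLR2A). Gain or loss fitted vs DMSO baseline.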

Read-out in another test: CYP2E1 (gene 1571)
Kind of test: LTEA_HepaRG_CYP2E1: Life Technologies and Expression Analysis (LTEA) Assay for CYP2E1 using HepaRG (AID 2283485). The procedure, abridged:
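Readout is qRT-PCR of CYP2E1 mRNA, normalized to three housekeeping genes and fitted bidirectionally against 0.5% DMSO. HepaRG cells were dosed 48 h at eight concentrations, highest 100 uM with half-log dilutions.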

Read-out in the next test: CYP4A11 (gene 1579)
Kind of test: LTEA_HepaRG_CYP4A11: Life Technologies and Expression Analysis (LTEA) Assay for CYP4A11 using HepaRG (AID 2283486). The method in brief:
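Human hepatic HepaRG cultures receive duplicate 48 h exposures across a concentration-response series topping at 100 uM. Expression changes in CYP4A11 are measured by qRT-PCR relative to DMSO controls.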

Read-out in test [2]: Cytochrome P450 3A4 (Homo sapiens) (UniProt P08684)
Kind of test: LTEA_HepaRG_CYP3A4: Life Technologies and Expression Analysis (LTEA) Assay for CYP3A4 using HepaRG (AID 2283487). The procedure, abridged: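 HepaRG, 48 h exposure, 8-pt CRC from 100 uM (half-log), 0.5% DMSO, duplicates; serum-free induction medium. Readout: CYP3A4 mRNA, qRT-PCR, ACTB/GAPDH/POLR2A normalization. Bidirectional fit vs DMSO.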

Read-out in test [3]: DNA damage-inducible transcript 3 (DDIT3), DDIT3 (gene 1649)
Description: LTEA_HepaRG_DDIT3: Life Technologies and Expression Analysis (LTEA) Assay for DNA damage-inducible transcript 3 (DDIT3) using HepaRG (AID 2283488). The procedure, abridged:
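Cells are human HepaRG liver cells treated for 48 h with eight half-log concentrations up to 100 uM in 0.5% DMSO. Transcript levels come from qRT-PCR normalized to three housekeeping genes, with activity fitted in both directions relative to vehicle.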

Read-out in test [4]: Pro-epidermal growth factor (Homo sapiens) (UniProt P01133)
Description: LTEA_HepaRG_EGF: Life Technologies and Expression Analysis (LTEA) Assay for Epidermal growth factor (EGF) using HepaRG (AID 2283489). The procedure, abridged:
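Concentration-response mRNA assay: HepaRG cells dosed 48 h (max 100 uM, 0.5% DMSO), EGF measured by qRT-PCR and normalized to ACTB/GAPDH/POLR2A.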

Read-out in test [5]: Early growth response protein 1 (EGR1) transcription factor, EGR1 (gene 1958)
Kind of test: LTEA_HepaRG_EGR1: Life Technologies and Expression Analysis (LTEA) Assay for Early growth response protein 1 (EGR1) transcription factor using HepaRG (AID 2283490). The method in brief:
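HepaRG, 48 h exposure, 8-pt half-log series from 100 uM, 0.5% DMSO vehicle; EGR1 transcript by TaqMan qRT-PCR (Fluidigm array), housekeeping-normalized; bidirectional fit relative to DMSO baseline.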

Read-out in test [6]: Ezrin (EZR), EZR (gene 7430)
Description: LTEA_HepaRG_EZR: Life Technologies and Expression Analysis (LTEA) Assay for Ezrin (EZR) using HepaRG (AID 2283491). The procedure, abridged:
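Read-out is EZR transcript level by qRT-PCR, normalized to three housekeeping genes and fitted bidirectionally against the DMSO control. Human HepaRG cells received test chemicals for 48 h at eight half-log concentrations up to 100 uM in 0.5% DMSO.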

Read-out in test [7]: Cytochrome P450 3A7 (Homo sapiens) (UniProt P24462)
Kind of test: LTEA_HepaRG_CYP3A7: Life Technologies and Expression Analysis (LTEA) Assay for CYP3A7 using HepaRG (AID 2283492). The method in brief: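 qRT-PCR of CYP3A7 in HepaRG lysates after 48 h treatment; concentration-response (8 points, max 100 uM) analysed bidirectionally relative to 0.5% DMSO controls.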

Read-out in the next test: CYP3A5 (gene 1577)
Description: LTEA_HepaRG_CYP3A5: Life Technologies and Expression Analysis (LTEA) Assay for CYP3A5 using HepaRG (AID 2283493). The procedure, abridged:
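Human HepaRG hepatic cells receive 48 h chemical treatment at eight concentrations (half-log steps from 100 uM) in 0.5% DMSO. Expression of CYP3A5 is quantified by Fluidigm qRT-PCR and normalized to three reference genes.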

Read-out in test [8]: Fatty Acid-Binding Protein 1 (FABP1), FABP1 (gene 2168)
Kind of test: LTEA_HepaRG_FABP1: Life Technologies and Expression Analysis (LTEA) Assay for Fatty Acid-Binding Protein 1 (FABP1) using HepaRG (AID 2283494). The procedure, abridged: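 qRT-PCR readout of FABP1 transcript (normalized to three housekeeping genes) after 48 h chemical exposure of HepaRG cells; eight concentrations, half-log steps, max 100 uM, 0.5% DMSO vehicle; gain or loss fitted relative to DMSO baseline.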

Read-out in test [9]: Cytochrome P450 4A22 (Homo sapiens) (UniProt Q5TCH4)
Description: LTEA_HepaRG_CYP4A22: Life Technologies and Expression Analysis (LTEA) Assay for Cytochrome P450 4A22 (CYP4A22) using HepaRG (AID 2283495). The procedure, abridged:
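Concentration-response (8 points, max 100 uM, 0.5% DMSO) in human HepaRG liver cells after 48 h exposure. CYP4A22 mRNA by TaqMan qRT-PCR with housekeeping-gene normalization.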

Read-out in test [10]: Cytochrome P450 7A1 (Homo sapiens) (UniProt P22680)
Kind of test: LTEA_HepaRG_CYP7A1: Life Technologies and Expression Analysis (LTEA) Assay for Cytochrome P450 7A1 (CYP7A1) using HepaRG (AID 2283496). The procedure, abridged: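 HepaRG, 48 h exposure, 8-pt half-log series from 100 uM, 0.5% DMSO vehicle, duplicates. Readout: TaqMan qRT-PCR mRNA vs three housekeeping genes; bidirectional curve fit against DMSO baseline.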

Read-out in test [11]: Glutathione S-Transferase (GSTA2), GSTA2 (gene 2939)
Description: LTEA_HepaRG_GSTA2: Life Technologies and Expression Analysis (LTEA) Assay for Glutathione S-Transferase (GSTA2) using HepaRG (AID 2283497). The method in brief:
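qRT-PCR readout of GSTA2 transcript, normalized to three housekeeping genes, fitted bidirectionally against 0.5% DMSO baseline. Differentiated HepaRG cells received compound for 48 h at 8 concentrations (top 100 uM, half-log steps).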

Read-out in test [12]: Glutamate-cysteine ligase catalytic (GCLC), GCLC (gene 2729)
Description: LTEA_HepaRG_GCLC: Life Technologies and Expression Analysis (LTEA) Assay for Glutamate-cysteine ligase catalytic (GCLC) using HepaRG (AID 2283498). The method in brief:
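HepaRG, 48 h exposure, 8-pt half-log series from 100 uM, 0.5% DMSO vehicle; TaqMan qRT-PCR for GCLC mRNA, housekeeping-normalized; bidirectional curve fit vs DMSO baseline.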

Read-out in test [13]: growth arrest and DNA damage 45 (GADD45G), GADD45G (gene 10912)
Description: LTEA_HepaRG_GADD45G: Life Technologies and Expression Analysis (LTEA) Assay for growth arrest and DNA damage 45 (GADD45G) using HepaRG (AID 2283499). The procedure, abridged: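 Concentration-response in HepaRG: 48 h dosing, 0.5% DMSO, highest level 100 uM. GADD45G expression by qRT-PCR, normalised to endogenous controls; bidirectional fit to DMSO.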

Read-out in test [14]: Glutamate-cysteine ligase regulatory (GCLM), GCLM (gene 2730)
Description: LTEA_HepaRG_GCLM: Life Technologies and Expression Analysis (LTEA) Assay for Glutamate-cysteine ligase regulatory (GCLM) using HepaRG (AID 2283500). The procedure, abridged: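 Endpoint is GCLM transcript level by qRT-PCR, normalized to three housekeeping genes, after 48 h chemical exposure of human HepaRG cells (0.5% DMSO vehicle, top 100 uM, half-log dilutions). Fitting was bidirectional relative to DMSO.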

Read-out in test [15]: Cytochrome P450 2C19 (Homo sapiens) (UniProt P33261)
Kind of test: LTEA_HepaRG_CYP2C19: Life Technologies and Expression Analysis (LTEA) Assay for CYP2C19 using HepaRG (AID 2283482). The method in brief:
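Endpoint: CYP2C19 mRNA change, bidirectional fit vs 0.5% DMSO. Cells: HepaRG, 48 h exposure, eight-point series topping at 100 uM. Quantitation: qRT-PCR normalized to ACTB, GAPDH, POLR2A.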

Values joined by “and” are separate entries in the source; they are usually repeats but may differ in a detail not shown here. Equal values may be shown once. A structure can be active in one record and inactive in another. Active and inactive are the calls of the source. The calls were made as follows: active = hit-call score of the fitted dose curve at least 0.9, where 1 is the maximum; inactive = score below 0.9.

Cytochrome P450 3A7 (Homo sapiens), sequence (P24462 whole entry, looked up): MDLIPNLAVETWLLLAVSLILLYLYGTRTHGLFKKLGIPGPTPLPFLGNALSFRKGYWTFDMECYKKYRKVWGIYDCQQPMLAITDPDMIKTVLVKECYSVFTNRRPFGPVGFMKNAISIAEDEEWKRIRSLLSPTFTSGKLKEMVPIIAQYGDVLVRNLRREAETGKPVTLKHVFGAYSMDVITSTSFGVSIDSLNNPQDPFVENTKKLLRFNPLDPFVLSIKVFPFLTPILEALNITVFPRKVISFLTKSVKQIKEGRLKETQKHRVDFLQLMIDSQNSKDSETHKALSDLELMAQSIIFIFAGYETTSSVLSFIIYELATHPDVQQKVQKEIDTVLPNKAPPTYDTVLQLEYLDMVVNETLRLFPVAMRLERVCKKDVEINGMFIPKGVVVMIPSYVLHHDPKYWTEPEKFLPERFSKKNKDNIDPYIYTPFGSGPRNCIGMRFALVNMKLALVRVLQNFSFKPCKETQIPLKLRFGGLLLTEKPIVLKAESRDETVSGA
Cytochrome P450 3A4 (Homo sapiens), sequence (P08684 whole entry, looked up): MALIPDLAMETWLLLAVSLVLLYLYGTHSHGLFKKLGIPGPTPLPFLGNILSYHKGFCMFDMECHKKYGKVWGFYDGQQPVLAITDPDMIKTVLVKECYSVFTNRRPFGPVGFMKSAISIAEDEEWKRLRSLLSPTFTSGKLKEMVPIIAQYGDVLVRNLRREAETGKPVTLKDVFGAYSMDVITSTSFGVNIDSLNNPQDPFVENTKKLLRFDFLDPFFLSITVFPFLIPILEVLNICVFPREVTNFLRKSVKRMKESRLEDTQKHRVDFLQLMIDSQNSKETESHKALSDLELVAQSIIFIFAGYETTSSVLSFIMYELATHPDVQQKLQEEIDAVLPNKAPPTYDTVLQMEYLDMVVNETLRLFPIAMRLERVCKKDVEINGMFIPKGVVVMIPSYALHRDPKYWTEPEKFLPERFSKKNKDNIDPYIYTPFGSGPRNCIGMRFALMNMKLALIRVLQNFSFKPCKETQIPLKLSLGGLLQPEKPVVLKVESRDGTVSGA
Cytochrome P450 2C19 (Homo sapiens), sequence (P33261 whole entry, looked up): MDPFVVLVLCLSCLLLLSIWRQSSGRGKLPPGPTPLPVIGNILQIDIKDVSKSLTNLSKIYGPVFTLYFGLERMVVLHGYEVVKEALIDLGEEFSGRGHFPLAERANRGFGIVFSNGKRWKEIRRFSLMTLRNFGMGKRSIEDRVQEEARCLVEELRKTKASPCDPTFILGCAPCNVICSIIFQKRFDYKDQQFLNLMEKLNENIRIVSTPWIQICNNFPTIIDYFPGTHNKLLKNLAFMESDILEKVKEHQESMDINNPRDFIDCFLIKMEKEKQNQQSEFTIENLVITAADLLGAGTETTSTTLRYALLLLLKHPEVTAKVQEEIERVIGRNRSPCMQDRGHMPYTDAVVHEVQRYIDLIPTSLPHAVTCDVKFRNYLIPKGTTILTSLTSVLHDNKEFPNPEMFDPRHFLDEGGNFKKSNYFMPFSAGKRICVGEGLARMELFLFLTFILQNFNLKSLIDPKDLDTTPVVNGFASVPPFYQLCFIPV

For the compound `CCCCNC(=O)OCC#CI`, the concentration at half-maximal activity (AC50) in [1] is 30.6 µM (active); in the test with CYP2C8 (gene 1558) it was 50 µM (active); with CYP2C9 (gene 1559), 21.5 µM (active); in test [7], 50 µM (active); in test [8] it was 50 µM (active); in [10] it was 50 µM (active). Moreover, the results for the AC50 in test [11] and in test [12] were 9.92 µM (active) and 7.66 nM (active), respectively. Moreover, the compound was classed as inactive (with CYP2E1 (gene 1571); with CYP4A11 (gene 1579); in [2]; in test [3]; in test [4]; in test [5]). Moreover, the result (in test [6]; with CYP3A5 (gene 1577); in test [9]; in test [13]; in [14]) was inactive.

Regarding `CS/C(C)=N/OC(=O)N(C)SN(C)C(=O)O/N=C(\C)SC`, the compound was called inactive (in test [1]; with CYP2C8 (gene 1558); with CYP2C9 (gene 1559); with CYP4A11 (gene 1579); in test [2]; in test [3]). The result (in test [4]; in test [5]; in test [6]; in test [7]; with CYP3A5 (gene 1577); in [8]) was inactive. In addition, the outcome in [9], in [12], in test [13] and in test [14] was inactive. The AC50 (in the test with CYP2E1 (gene 1571); in [10]) was 9.92 µM (active) each time.

Regarding `CCCN(CCC)c1c([N+](=O)[O-])cc(S(N)(=O)=O)cc1[N+](=O)[O-]`, the half-maximal activity concentration (AC50) was 11.1 µM (active) and 11.9 µM (active) and 10.7 µM (active) in test [1]; 95 µM (active) and 82 µM (active) in the test with CYP2C9 (gene 1559); 15.6 µM (active) and 12.9 µM (active) and 20.1 µM (active) with CYP2E1 (gene 1571); 93.5 µM (active) and 15.8 µM (active) in the test with CYP4A11 (gene 1579); 8.79 µM (active) and 12.1 µM (active) and 90.8 µM (active) in test [2]; 93.7 µM (active) and 67.7 µM (active) in test [3]. Further, the AC50 in test [5] was 93.2 µM (active) and 83.6 µM (active) and 78.9 µM (active); in test [7], 6.08 µM (active); with CYP3A5 (gene 1577) it was 93.8 µM (active) and 50 µM (active); in [8] it was 93.5 µM (active) and 35.6 µM (active) and 34.9 µM (active); in [12], 70.9 µM (active) and 83.9 µM (active); in test [14], 92 µM (active). Further, the call (in the test with CYP2C8 (gene 1558); with CYP2C9 (gene 1559); with CYP4A11 (gene 1579); in [3]; in [7]; with CYP3A5 (gene 1577)) was inactive. For the same compound, the compound was called inactive in test [12], in test [13] and in test [14].

As to `COC(=O)C=C(C)OP(=O)(OC)OC`, the compound was classed as inactive (in test [1]; in test [15]; with CYP2C8 (gene 1558); with CYP2C9 (gene 1559); in the test with CYP2E1 (gene 1571); with CYP4A11 (gene 1579)). Besides, the call (in [2]; in test [3]; in [4]; in [7]; in the test with CYP3A5 (gene 1577); in [8]) was inactive. Besides, the outcome in test [9], in test [12], in test [13] and in test [14] was inactive. Besides, the results for the AC50 in test [5] and in test [10] were 50 µM (active) and 14.7 µM (active), respectively.
